Screening data from PubChem BioAssay.
Many of the other results were omitted from the sample, so hits are more common in it than they were.
HIV RNase H inh-1: blocks HIV-1 RNase H cleavage of RNA/DNA duplex; AID 565; hit rate 1.9% among 65,000; RT-RNase H RNA/DNA duplex cleavage, fluorescence; inhibition, % at 10 µM; in the data active = inhibition above about 50%
HIV RNase H inh-2: confirmation of HIV-1 reverse transcriptase RNase H inhibitors; shares compounds with HIV RNase H inh-1; Recombinant RT RNase H, fluorescent RNA/DNA duplex cleavage; inhibition, % at 10 µM; hit rate 39% among 1,000; AID 651; in the data active = inhibition above about 48%; inconclusive = no clear call, values can overlap the other calls
Of the large screens only hits and unclear results are named; the others gave an inactive call (follow-up assays come after a bar, where shown).

COc1cccc(NC(=O)CCN2CCC(C(N)=O)CC2)c1	none
CCOC(=O)c1cc(C)n(-n2cnnc2)c1C	none
Cc1nc2sc3c(c2c(=O)o1)CC(C)(C)OC3	none
O=C(Cc1c[nH]c2ccccc12)NCc1ccc2c(c1)OCO2	none
O=C(CSc1nc2c(c(=O)n1-c1ccc(Cl)cc1)SCC2)Nc1ccc2c(c1)OCCO2	none
COc1cc(-c2nnc3sc(Cc4ccc(Cl)cc4)nn23)cc(OC)c1OC	HIV RNase H inh-1 56.4 | HIV RNase H inh-2 91.6
Cc1ccc(Cn2nnc3c(=O)n(CC(=O)c4ccccc4)cnc32)cc1	none
COc1ccc(C(=O)n2nc(-c3ccco3)nc2SC)cc1OC	none
O=C(Nc1ccc(Cl)cc1)Nc1ccc(N2CCOCC2)cc1	none
[O-]/[N+](=C\c1ccncc1)c1ccc(Br)cc1	none
O=c1[nH]c2ccccc2n1CCCN1CCN(C(c2ccccc2)c2ccccc2)CC1	none
Cc1ccc(S(=O)(=O)/N=C(\CN2CCCCC2)N2CCOCC2)cc1	none
CCn1c(N)c(C(=O)NC)sc1=S	none
COc1cc(C(C)=O)ccc1OCC(=O)c1cc(C)n(C2CC2)c1C	none
COc1ccc(NC(=O)CCc2nc(-c3ccccc3F)no2)cc1	none
CC(C)NC(=O)CN1CCN(c2ncccn2)CC1	none
CC(C)n1c(SCC(N)=O)nc2c1c(=O)[nH]c(=O)n2C	HIV RNase H inh-1 61 | HIV RNase H inh-2 inactive
Cc1ccc(C)c(NC(=O)C2CC=CCC2C(=O)O)c1 (configuration not stated)	none
CCCCCCn1c(SCC(C)C)nc2c1c(=O)[nH]c(=O)n2C	none
Cc1ccc(S(=O)(=O)CC(=O)N(C)C)cc1	none
Cc1cc(SCC(N)=O)nc(SCC(=O)c2ccccc2)n1	none
CCOc1ccc(C2C(C#N)=C(N)SC(N)=C2C#N)c(OCC)c1	HIV RNase H inh-1 72 | HIV RNase H inh-2 inactive
COc1ccccc1/C=c1\sc2nc(-c3ccncc3)nn2c1=O	none
CCCc1nnc(NC(=O)Cn2c(=O)oc3ccccc32)s1	HIV RNase H inh-1 77 | HIV RNase H inh-2 inactive
O=C(NCCO)c1nc(NCCO)c2ccccc2n1	none
Cc1cc(C)c2c(=O)n(CC(=O)N3CCC(Cc4ccccc4)CC3)sc2n1	HIV RNase H inh-1 79 | HIV RNase H inh-2 inactive
Cc1ccc(-c2nc(CS(=O)CC(=O)NCCC(C)C)c(C)o2)cc1 (configuration not stated)	none
CCn1ncc(C2=NOC(C(=O)NCc3ccc(OC)cc3)C2)c1C (configuration not stated)	none
Cc1cc(C)c(S(=O)(=O)n2nc(C)c(Br)c2C)c(C)c1	none
Cc1cc(C(=O)Nc2sc(C)c(C)c2C#N)c(C)o1	none
CC(NC(=O)c1ccco1)C(c1cccs1)N1CCOCC1 (configuration not stated)	none
O=C(Nc1ccc(N2CCOCC2)cc1)NC1CCCCC1	none
Cc1ccc(C)c2[nH]c(=O)c(CCNC(=O)C(C)(C)C)cc12	none
O=C(Nc1ccc(N2CCOCC2)cc1)Nc1cnsn1	HIV RNase H inh-1 67 | HIV RNase H inh-2 inactive
CCOc1ccc(C2C(C#N)=C(N)Oc3cc(C)n(CCN(C)C)c(=O)c32)cc1OCC (configuration not stated)	none
CCOC(=O)N1CCN(C(=O)c2ccc3c(c2)NC(=O)C(N2CCOCC2)S3)CC1 (configuration not stated)	none
COc1ccccc1OCc1nnc(SCC(=O)NCc2ccco2)n1Cc1ccco1	HIV RNase H inh-1 65.5 | HIV RNase H inh-2 inactive
CC1(C)NC(C)(C)C(O)(C(N)=O)C1=O (configuration not stated)	none
CCCCCn1c(=O)c(C(=O)NCc2ccncc2)c(O)c2ccccc21	HIV RNase H inh-1 83 | HIV RNase H inh-2 57
CCCCN(CC)S(=O)(=O)N1CCC(C(=O)NCc2ccc(F)cc2)CC1	none
N=C1C(c2nc3ccccc3c(=O)[nH]2)=C(O)CN1CCO	none
O=C(c1ccc(=O)oc1)N1CCCc2ccccc21	none
CCn1c(COc2ccccc2OC)nnc1SCC#N	none
Cc1nn(Cc2ccccc2)c(N)c1-c1ccccc1	none
O=C(O)c1c(-c2ccccc2)c2oc3ccccc3c2[nH]c1=O	none
Cc1ccc(-n2c(N)c(C(N)=O)sc2=S)cc1	HIV RNase H inh-1 95 | HIV RNase H inh-2 64
CC1CC(C)CN(CCCNC(=O)C2CCCN(c3nnc(N4CCCC4=O)s3)C2)C1 (configuration not stated)	none
CC1(C)CC(=O)C=C(NCC2CCCO2)C1 (configuration not stated)	none
Cc1c(C(=O)NC2=NCCS2)oc2ccccc12	none
CCOC(=O)C(C(=O)OCC)C(CC(=O)C1CC1)c1ccccc1 (configuration not stated)	none
CC1=C(C(N)=O)C(c2ccncc2)n2nc(-c3ccccc3Cl)nc2N1 (configuration not stated)	none
CCCCN(C)CCCNC(=O)c1ccc2c(c1)NC(=O)C(N1CCOCC1)S2 (configuration not stated)	none
Clc1ccc(-c2nnc3sc(-c4ccc(Br)o4)nn23)cc1	none
COc1cc(-c2nn3c(-c4ccccn4)nnc3s2)cc(OC)c1OC	none
CCCS(=O)(=O)N1CCCC(C(=O)N2CCOCC2)C1 (configuration not stated)	none
CC1(C)Cc2c(sc3nn[nH]c(=O)c23)CO1	none
